Where “and” joins values, the source holds several entries; their conditions need not be identical. Identical values can stand only once. Inconclusive results are not listed. A number with no mark means an inactive call. Calls of active or inactive are those of the source. Calls come from the whole dose curve; as a rule, active = well fitted inhibition curve with a large enough effect; inconclusive = small, poorly fitted or top-dose-only effect; inactive = flat fitted curve, though single readings scatter.
Legend:
[1] = Drug repurposing screens with cells derived from glioblastoma tumor samples (AID 1345199); settings: GBM patient neurospheres viability, ATP luminescence, 48 h; note: nearly all actives have a fitted effect of over 40% in size
Procedure, shortened: (§1)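 Primary testing used CD133+ neurospheres from four GBM patients, seven concentrations, 48 h exposure and ATP-based viability; confirmation added three slower-growing patient lines.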

[2] = tested on: astro; test: as above; settings: viability, ATP luminescence, 48 h; series mostly up to 45.9 µM
Procedure, shortened: as §1

[3] = at 45.9 µM (top of the series), tumour line B
[4] = at 45.9 µM (top of the series), tumour line D
[5] = at 46 µM (top of the series), tumour line A
[6] = at 46.1 µM (top of the series), tumour line C
[7] = at 20 µM (top of the series), tumour line C
[8] = at 21.2 µM (top of the series), tumour line B
% is set by controls: 0 for no effect and ±100 for the full control effect; potency is the fitted concentration of half-maximal effect.

## O=C1c2ccccc2C(=O)C1c1ccc(F)cc1
[1]; [3]
  activity, negative = cell killing: -20.2%
[1]; [4]
  activity, negative = cell killing: -13.5%
[1]; [5]
  activity, negative = cell killing: -45.8%
[2]
  Potency: inactive

## N=C(N)c1ccc(/C=C/c2ccc(C(=N)N)cc2O)cc1
[1]; [3]
  activity, negative = cell killing: -18.3%
[1]; [4]
  activity, negative = cell killing: -9.46%
[1]; [6]
  activity, negative = cell killing: -14.7%
[2]
  Potency: inactive

## CN(C)CCC(O)(c1ccccc1)c1ccccc1Cl (stereo not drawn)
[1]; [3]
  activity, negative = cell killing: -11.1%
[1]; [6]
  activity, negative = cell killing: -17.6%
[1]; tumour line A
  Potency: 11.2 µM (active)
[2]
  Potency: inactive

## CC(C)CN(C[C@@H](O)[C@H](Cc1ccccc1)NC(=O)O[C@@H]1CCOC1)S(=O)(=O)c1ccc(N)cc1
[1]; [3]
  activity, negative = cell killing: -6.03%
[1]; [4]
  activity, negative = cell killing: -14.3%
[1]; [6]
  activity, negative = cell killing: -3.48%
[2]
  Potency: inactive

## O=S(=O)(O)CCCS(=O)(=O)O
[1]; [3]
  activity, negative = cell killing: -8.81%
[1]; [4]
  activity, negative = cell killing: -10.4%
[1]; [6]
  activity, negative = cell killing: -13.4%
[2]
  Potency: inactive

## O=S(=O)(O)CC(S)CS (stereo not drawn)
[1]; [3]
  activity, negative = cell killing: -24.2%
[1]; [4]
  activity, negative = cell killing: -0.499%
[1]; [6]
  activity, negative = cell killing: -22%
[2]
  Potency: inactive

## O=C(CCCN1CCC(C(=O)c2ccc(F)cc2)CC1)c1ccc(F)cc1
[1]; [3]
  activity, negative = cell killing: -22%
[1]; [6]
  activity, negative = cell killing: -4.95%
[1]; tumour line A
  Potency: 8.91 µM (active)
[2]
  Potency: inactive

## CNC(=O)OCc1cccc(COC(=O)NC)n1
[1]; [3]
  activity, negative = cell killing: -20.8%
[1]; [4]
  activity, negative = cell killing: 4.88%
[1]; [5]
  activity, negative = cell killing: -25.4%
[2]
  Potency: inactive

## CC(=O)[C@H]1CC[C@H]2[C@@H]3C=CC4=CC(=O)CC[C@@]4(C)[C@H]3CC[C@]12C
[1]; [7]
  activity, negative = cell killing: -18.4%
[1]; [8]
  activity, negative = cell killing: -29%
[1]; tumour line A
  Potency: 3.55 µM (active)
[2]
  Potency: inactive

## CCCCCCCCCCCCCCCCCC[N+](C)(C)CCC[Si](OC)(OC)OC
[1]; [3]
  activity, negative = cell killing: -16.4%
[1]; [4]
  activity, negative = cell killing: -4.63%
[1]; [6]
  activity, negative = cell killing: -7.69%
[2]
  Potency: inactive

## CC(C)CCC[C@@H](C)[C@H]1CC[C@H]2[C@@H]3CC[C@@H]4C[C@H](O)CC[C@]4(C)[C@H]3CC[C@]12C
[1]; [3]
  activity, negative = cell killing: -2.13%
[1]; [4]
  activity, negative = cell killing: -20.8%
[1]; [6]
  activity, negative = cell killing: -6.49%
[2]
  Potency: inactive

## COc1ccc2cc([C@H](C)CO)ccc2c1
[1]; [3]
  activity, negative = cell killing: -14.5%
[1]; [4]
  activity, negative = cell killing: 4.49%
[1]; [6]
  activity, negative = cell killing: -21.2%
[2]
  Potency: inactive

## COc1ccc(/C=N/NC(=O)c2ccncc2)c(C(=O)O)c1OC
[1]; [3]
  activity, negative = cell killing: -18.2%
[1]; [4]
  activity, negative = cell killing: 8.03%
[1]; [5]
  activity, negative = cell killing: -30.2%
[2]
  Potency: inactive

## CC(O)CN(C)C (stereo not drawn)
[1]; [3]
  activity, negative = cell killing: -7.97%
[1]; [4]
  activity, negative = cell killing: -11.2%
[1]; [6]
  activity, negative = cell killing: -3.25%
[2]
  Potency: inactive

## C=CCN1CCCC1CNC(=O)c1cc(S(N)(=O)=O)cc(OC)c1OC (stereo not drawn)
[1]; [3]
  activity, negative = cell killing: -7.52%
[1]; [4]
  activity, negative = cell killing: -19.4%
[1]; tumour line A
  Potency: 35.5 µM (active)
[2]
  Potency: inactive

## CN1CCN(C(c2ccccc2)c2ccc(Cl)cc2)CC1 (stereo not drawn)
[1]; [7]
  activity, negative = cell killing: 3.89%
[1]; [8]
  activity, negative = cell killing: -16.8%
[1]; tumour line A
  Potency: 11.2 µM (active)
[2]
  Potency: inactive

## CC1CCCCN1CCCOC(=O)c1ccccc1 (stereo not drawn)
[1]; [3]
  activity, negative = cell killing: -12.2%
[1]; [4]
  activity, negative = cell killing: -13.7%
[1]; [6]
  activity, negative = cell killing: -1.82%
[2]
  Potency: inactive

## C[C@H](NCCc1ccc(O)cc1)[C@H](O)c1ccc(O)cc1
[1]; [3]
  activity, negative = cell killing: -2.5%
[1]; [4]
  activity, negative = cell killing: -20.4%
[1]; [6]
  activity, negative = cell killing: -12.8%
[2]
  Potency: inactive

## O=C(/C=C/c1cccc(F)c1)NC1CC1
[1]; [3]
  activity, negative = cell killing: -18.1%
[1]; [4]
  activity, negative = cell killing: -4.02%
[1]; [6]
  activity, negative = cell killing: -17.9%
[2]
  Potency: inactive

## COc1ccc(-c2noc(CC(=O)O)c2-c2ccc(OC)cc2)cc1
[1]; [3]
  activity, negative = cell killing: -13.4%
[1]; [4]
  activity, negative = cell killing: -6.66%
[1]; [6]
  activity, negative = cell killing: -18%
[2]
  Potency: inactive

## Cc1cccc(C)c1NC(=O)NC1=CCCN1C
[1]; [3]
  activity, negative = cell killing: -5.38%
[1]; [4]
  activity, negative = cell killing: -0.755%
[1]; [6]
  activity, negative = cell killing: 0.0506%
[2]
  Potency: inactive

## CC(=O)N[C@@H](C=O)[C@@H](O)[C@H](O)[C@H](O)CO
[1]; [3]
  activity, negative = cell killing: -6.52%
[1]; [4]
  activity, negative = cell killing: -3.57%
[1]; [6]
  activity, negative = cell killing: -2.77%
[2]
  Potency: inactive

## Cc1cc(=O)c(C(=O)N[C@@H](C(=O)N[C@@H]2C(=O)N3C(C(=O)O)=C(CSc4nnnn4C)CS[C@H]23)c2ccc(O)cc2)c[nH]1
[1]; [3]
  activity, negative = cell killing: -7.34%
[1]; [4]
  activity, negative = cell killing: 13%
[1]; [6]
  activity, negative = cell killing: -6.97%
[2]
  Potency: inactive

## O=C(O)CCCC/C=C(\c1ccccc1)c1cccnc1
[1]; [3]
  activity, negative = cell killing: -6.07%
[1]; [4]
  activity, negative = cell killing: -10.6%
[1]; [6]
  activity, negative = cell killing: -17.1%
[2]
  Potency: inactive

## C[C@H](O)CN(C)C
[1]; [3]
  activity, negative = cell killing: -3.73%
[1]; [4]
  activity, negative = cell killing: -16.1%
[1]; [6]
  activity, negative = cell killing: -13.2%
[2]
  Potency: inactive

## C[C@@H]1C[C@H]2[C@@H]3C[C@H](F)C4=CC(=O)C=C[C@]4(C)[C@@]3(Cl)[C@@H](O)C[C@]2(C)[C@H]1C(=O)COC(=O)C(C)(C)C
[1]; [3]
  activity, negative = cell killing: -18.4%
[1]; [4]
  activity, negative = cell killing: -9.89%
[1]; [6]
  activity, negative = cell killing: -26.7%
[2]
  Potency: inactive

## C(=C\c1ccncc1)/c1ccccc1
[1]; [3]
  activity, negative = cell killing: -13.9% and -17.3%
[1]; [4]
  activity, negative = cell killing: -13.7% and -5.95%
[1]; [6]
  activity, negative = cell killing: -11.5%
[2]
  Potency: inactive

Source: PubChem BioAssay (NCATS)
